# Source: PubChem BioAssay (Tox21)
# Results filed as inconclusive are left out. A number with no mark means an inactive call. Calls come from the whole dose curve.
# Molecular target: Thyrotropin receptor (Homo sapiens) (UniProt P16473)
# Assay: qHTS assay to identify small molecule antagonists of the thyroid stimulating hormone receptor (TSHR) signaling pathway (AID 1259385); note: nearly all actives have a fitted effect of over 20% in size
# Conditions: TSHR-HEK293 cAMP HTRF, TSH-stimulated antagonist mode; series mostly up to 92.4 µM; activity change, negative = inhibition: at the top concentration
# Source text: U.S. Tox21 Program National Center for Advancing Translational Sciences [NCATS] NIH Chemical Genomics Center [NCGC] U.S. Environmental Protection Agency [EPA] National Institutes of Environmental Health Sciences [NIEHS] National Toxicology Program [NTP] U.S. Food and Drug Administration [FDA] Tox21 Assay Overview: TSHR is the receptor for thyrotropin (thyroid stimulating hormone or TSH), a member of the glycoprotein hormone family. TSH is released by the anterior pituitary gland and is the main regulator of thyroid gland growth and development. Upon binding circulating thyrotropin, a G-protein signal cascade activates adenylyl cyclase and […] cAMP concentration is increased. cAMP is a key second messenger involved extensively in cellular signal transduction pathways associated with the majority of G-protein coupled receptors (GPCRs). The activation of these GPCRs by neurotransmitters, lipids, nucleotides, peptides and hormones results in the activation or the inhibition of plasma membrane-bound adenylate cyclase through heterotrimeric G-proteins. A cell-based TSHR assay can be used to screen chemical compounds that modulate TSHR either in agonist or antagonist mode.
# Tox21 Assay Protocol Summary: TSHR-Hek293 cells were dispensed at 800 cells/4uL/well in 1536-well white plates using a Multidrop dispenser. After the assay plates were incubated at a 37C/5% CO2 incubator for 18 hrs, 23 nL of compounds dissolved in DMSO, positive controls or DMSO only was transferred to the assay plate by a pin tool, followed by 1 ul medium containing Ro20-1724. For the antagonist mode screening, 1 uL of TSH was added on the top of the cell/compound mixtures to achieve a final agonist concentration of 1.5 ng/mL. After 30 min of incubation at room temperature, 2.5 ul/well of cAMP-d2 and 2.5 ul/well of anti-cAMP-cryptate were added respectively into the assay plates using a Flying Reagent Dispenser. The plates were incubated at room temperature for 1 hr. The fluorescence intensity in the plates was measured using an Envision plate reader. Each test compound was measured at 15 concentrations and in triplicates.
# % is set by controls: 0 for no effect and ±100 for the full control effect.
# Chain of Thyrotropin receptor (Homo sapiens) (P16473 whole entry, looked up): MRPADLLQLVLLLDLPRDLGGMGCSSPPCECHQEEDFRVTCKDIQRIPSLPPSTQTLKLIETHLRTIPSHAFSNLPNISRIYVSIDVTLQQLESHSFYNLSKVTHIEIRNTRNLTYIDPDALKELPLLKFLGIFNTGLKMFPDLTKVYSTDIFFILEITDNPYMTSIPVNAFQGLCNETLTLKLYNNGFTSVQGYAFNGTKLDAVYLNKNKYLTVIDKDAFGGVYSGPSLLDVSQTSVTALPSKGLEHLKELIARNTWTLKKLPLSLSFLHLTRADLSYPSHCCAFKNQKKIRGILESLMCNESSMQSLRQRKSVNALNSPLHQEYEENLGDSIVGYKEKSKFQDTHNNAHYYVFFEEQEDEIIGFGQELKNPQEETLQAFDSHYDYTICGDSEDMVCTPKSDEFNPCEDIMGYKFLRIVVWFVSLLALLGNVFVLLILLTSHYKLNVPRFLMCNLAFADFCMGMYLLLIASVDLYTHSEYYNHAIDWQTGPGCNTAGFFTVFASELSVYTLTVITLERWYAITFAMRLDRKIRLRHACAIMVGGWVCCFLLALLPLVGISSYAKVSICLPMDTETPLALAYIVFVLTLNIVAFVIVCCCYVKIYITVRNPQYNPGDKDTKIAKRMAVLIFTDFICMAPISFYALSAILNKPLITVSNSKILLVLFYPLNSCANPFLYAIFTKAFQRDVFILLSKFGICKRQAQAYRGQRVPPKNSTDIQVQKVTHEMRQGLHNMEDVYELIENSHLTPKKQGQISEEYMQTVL
row,SMILES,"activity change, negative = inhibition"
1,[As]#[In],0.992%
2,COc1cccc2c1cc([N+](=O)[O-])c1c(C(=O)O)cc3c(c12)OCO3,-2.15%
3,CN1CCC(N(Cc2ccccc2)c2ccccc2)CC1,4.9% [at 42.5 µM]
4,N#CCBr,5.94%
5,COC(C)(C)C,3.29%
6,CCOP(=O)(OCC)OP(=O)(OCC)OCC,0.439%
7,OC(c1ccccc1)(c1ccccc1)C1CCNCC1,-0.869% [at 42.5 µM]
8,CNC(=O)Oc1ccc(N(C)C)c(C)c1,-2.28%
9,CCNc1nc(NC(C)C)nc(OC)n1,4.4%
10,CCN(CC)c1nc(C)cc(OP(=S)(OC)OC)n1,0.0916%
11,C=CC1CC=CCC1 (stereo not given),1.06%
12,CCC/C(=N\OCC)C1=C(O)CC(CC(C)SCC)CC1=O (stereo not given),2.94%
13,O=[N+]([O-])c1cccc2cccnc12,3.33%
14,CSc1nc(N=[N+]=[N-])nc(NC(C)C)n1,-0.257%
15,CN1C(=S)CN=C(c2ccccc2)c2cc(Cl)ccc21,-7.31% [at 42.5 µM]
16,CC(C)(C)OC(=O)c1ncn2c1[C@@H]1CCCN1C(=O)c1c(Br)cccc1-2,0.309% [at 42.5 µM]
17,CCN(CC)CCOC(=O)C(C)(c1ccccc1)c1ccccc1,-1.1% [at 42.5 µM]
18,CC1(C)C(=O)NC(=O)NC1=O,-4.79%
19,CC(C)CP(=S)(S)CC(C)C,0.969%
20,CCCCc1c(C)nc(NCC)[nH]c1=O,-5.79%

row,SMILES,"activity change, negative = inhibition"
1,O=C1c2ccccc2C(=O)c2ccccc21,-0.629% [at 19 µM]
2,CCS(=O)(=O)CCSP(=O)(OC)OC,-0.43%
3,CCCSC(=O)N(CCC)CCC,-0.513%
4,CN1CCN(C(=O)O[C@H]2c3nccnc3C(=O)N2c2ccc(Cl)cn2)CC1,-0.11% [at 42.5 µM]
5,CNC(=O)Oc1c(C(C)(C)C)cc(C)cc1C(C)(C)C,-0.0172%
6,CC1=NNC(=O)N(/N=C/c2cccnc2)C1,-2.33%
7,C[C@@H]1CN(C2CCC(C#N)(c3ccc(F)cc3)CC2)CC[C@]1(C(=O)O)c1ccccc1 (stereo not given in full),-2.78% [at 42.5 µM]
8,COc1cc(C[C@@H](C)N)c(OC)cc1C,2.13%
9,O=CNC(N1CCN(C(NC=O)C(Cl)(Cl)Cl)CC1)C(Cl)(Cl)Cl (stereo not given),0.238%
10,CCCCCCBr,0.888%
11,Nc1cc2c3c(c1)C(c1ccccc1)=N[C@@H](NC(=O)c1cccnc1)C(=O)N3CC2,-0.898%
12,O=P(O)(Oc1ccccc1)Oc1ccccc1,-1.39%
13,CC(N)=S,3.16%
14,ClC(Cl)Br,-1.37%
15,OCCSCSCCO,-0.987%
16,C[N+](C)=CCl,5.81%
17,COC(=O)c1ccccc1S(=O)(=O)NC(=O)Nc1nc(C)cc(C)n1,4.32%
18,CC(C)COP(=O)(OCC(C)C)OCC(C)C,-7.97%
19,Cc1cc(C)c(C(=O)P(=O)(C(=O)c2c(C)cc(C)cc2C)c2ccccc2)c(C)c1,1.37%
20,CC1CCC(=O)O1 (stereo not given),0.383%
